From PubChem BioAssay AID2810 (NMMLSC, 2010)
The whole screen tested about 1,200 compounds, of which about 65 (5%) were called active.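 How the source made its calls: active means at either tested dose, response and 90th-percentile vesicle-stain brightness of CD8 cells under set limits and under 9% cells vesicle-bound; inactive means the rest.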 Shown is part of a subset that was picked to be rich in actives.

Test: modulators of CD8 T cell-vesicle binding, confirmation, cherry-picked primary hits, two concentrations (AID 2810);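 on percent response (vesicle binding): ratio of mean FL2 vesicle stain of CD8+ cells to that row's control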
Conditions: 2C CD8+ T cell-vesicle binding, flow cytometry; for double positive events: CD8+/vesicle+ events
[1] = at 15.4 µM, stronger effect = lower value

Structure (SMILES) | double positive events (at 7.7 µM) | double positive events [1] | percent response (vesicle binding) [1] | percent response (vesicle binding) (response, at 7.7 µM)
Cc1ccc(S(=O)(=O)N2CCC(NC(=O)c3ccccc3)CC2)cc1 | 28.6% | 28.6% | 425% (inactive) | 558%
CCOC(=O)c1c(NC(=O)CN2C(=O)NC3(CCC(C)CC3)C2=O)sc(C)c1-c1ccc(C)cc1 (configuration not stated) | 33.5% | 23.6% | 559% (inactive) | 363%
COc1ccc(NC(=O)CC2C(=O)N(Cc3ccccc3)C(=S)N2CCN2CCOCC2)cc1 (configuration not stated) | 13% | 0.6% | 20% (active) | 196%
CC(=O)COc1ccc2c(-c3ccccc3)cc(=O)oc2c1 | 10.8% | 8.7% | 123% (inactive) | 165%
COc1cc(F)c(C2=CC(=O)C[C@H](c3ccc(F)cc3)C2)cc1F | 24.2% | 13.4% | 170% (inactive) | 320%
Nc1nnc(SCCOc2ccc(Br)cc2)s1 | 34.9% | 15.9% | 217% (inactive) | 294%
Cc1nc2sc(C(c3ccccc3)N3CCN(c4ccccc4F)CC3)c(O)n2n1 (configuration not stated) | 38.2% | 4.2% | 142% (inactive) | 239%
COc1ccc(Cc2nc(-c3ccccn3)no2)cc1 | 34.9% | 19.8% | 702% (inactive) | 360%
CC(C)c1ccc(NC(=O)NCc2cccnc2)cc1 | 12% | 22.3% | 281% (inactive) | 415%
CCCNC(=O)c1nc2ncc(Br)cn2n1 | 15.3% | 1% | 43% (active) | 231%
CCc1c(O)cc2n(c1=O)-c1ccccc1C2(C)C | 9.3% | 17.9% | 444% (inactive) | 485%
CCN(CC)CCNC(=O)CCCNC(=O)Cn1cnc2sc(C)c(C)c2c1=O | 39.3% | 4.7% | 131% (inactive) | 375%
Cc1ccccc1/C(N)=N/OC(=O)c1cccs1 | 12.4% | 17.9% | 190% (inactive) | 217%
COc1ccc(NC(=S)N2CCN(c3ncccn3)CC2)c(OC)c1 | 30.6% | 14.7% | 195% (inactive) | 246%
O=C1c2cccc3c2[C@H](CCC3)CN1[C@@H]1CN2CCC1CC2 | 19.9% | 28.1% | 727% (inactive) | 238%
COc1ccc(/C(O)=C2/C(=O)C(=O)N(Cc3cccnc3)C2c2ccco2)cc1OC (configuration not stated) | 23.3% | 0.8% | 27% (active) | 360%
CN(C(=O)COC(=O)c1cccc(NS(=O)(=O)c2ccc(F)c(F)c2)c1)C1CCS(=O)(=O)C1 (configuration not stated) | 21.6% | 29.3% | 264% (inactive) | 393%
COCCCN1CCc2[nH]c(=S)[nH]c(=O)c2C1 | 27.3% | 2% | 16.7% (active) | 272%
CC(=O)c1ccc(-c2csc(N3CCC(C(N)=O)CC3)n2)cc1 | 15.1% | 4.6% | 28.3% (active) | 132%
CCCOc1ccc(C2=CC(=O)C[C@H](c3ccc(OC)cc3)C2)cc1 | 11% | 10.3% | 69.4% (inactive) | 126%
C/C(=N\NC(=O)Cn1cc([N+](=O)[O-])cn1)c1ccco1 | 23.5% | 26.1% | 268% (inactive) | 291%
O=C(CCc1ccccc1)N1CCN(CCO)CC1 | 35.8% | 14.4% | 151% (inactive) | 239%
COc1ccccc1CNC(=O)C1CCC1 | 33.3% | 24.2% | 232% (inactive) | 953%

Structure (SMILES) | double positive events (at 7.7 µM) | double positive events [1] | percent response (vesicle binding) [1] | percent response (vesicle binding) (response, at 7.7 µM)
O=C(c1ccc(Cl)cc1)N1CCC(C(=O)N2CCN(c3ncccn3)CC2)CC1 | 27.3% | 6.4% | 173% (inactive) | 114%
Cc1cc([N+](=O)[O-])nn1CC(=O)Nc1nccs1 | 35% | 19.6% | 221% (inactive) | 201%
COc1ccc(C(=O)OCC(=O)NC(=O)NC2CCCC2)c(O)c1 | 13.7% | 9.4% | 148% (inactive) | 254%
Cc1cccc(C(=O)OCC(=O)NN2C(=O)NC3(CCC(C)CC3)C2=O)c1O (configuration not stated) | 19.9% | 5.2% | 35.3% (active) | 181%
c1ccc2c(c1)COC(CN1CCCCC1)OC2 | 12.3% | 10.2% | 418% (inactive) | 439%
CCOC(=O)c1c(C=O)c2ccccc2n1CC | 17.9% | 3% | 28.6% (active) | 287%
CCOC(=O)C1(Cc2cccc(OC)c2)CCN(Cc2ccc3c(c2)OCCO3)CC1 | 13% | 17.1% | 114% (inactive) | 148%
COc1cc2ccccc2cc1C(=O)NC1CCCCC1 | 11.7% | 19% | 121% (inactive) | 368%
CCOC(=O)C1(CC2CCCCO2)CCN(S(=O)(=O)c2ccc(C)s2)CC1 (configuration not stated) | 17.8% | 18.7% | 122% (inactive) | 196%
O=C(N/N=C/c1ccc(OCc2ccccc2)cc1)c1cccs1 | 12.1% | 18.5% | 272% (inactive) | 428%
CCOc1ccc(/C(O)=C2/C(=O)C(=O)N(CCN(CC)CC)C2c2cccs2)cc1 (configuration not stated) | 17.2% | 26.6% | 300% (inactive) | 187%
O=C(NCC1CCCO1)C(=O)NCC(c1ccco1)N1CCN(c2ccc(F)cc2)CC1 (configuration not stated) | 35.6% | 10.4% | 199% (inactive) | 266%
COc1ccc(CNC(=O)COC(=O)CCN2C(=O)C3CC=CCC3C2=O)cc1OC (configuration not stated) | 41.8% | 29.1% | 307% (inactive) | 239%
O=C(NC(=S)NCc1ccco1)c1ccc(Br)cc1 | 18.8% | 5.9% | 52.9% (active) | 186%
CC1CC(C)(C)NC(=S)N1CC(=O)NCc1ccccc1Cl (configuration not stated) | 8.8% | 18.9% | 506% (inactive) | 79.3%
COc1ccc(NCC(O)Cn2c(C)c(C)c3ccccc32)cc1 (configuration not stated) | 11.5% | 16.3% | 63.6% (inactive) | 101%
COc1ccc(NS(=O)(=O)c2cc(NC(=O)C3CC3)ccc2N2CCCCC2)cc1 | 9.3% | 3.4% | 36.1% (active) | 138%
Cc1ccc(-n2ncc3c(N4CCCC(C)C4)ncnc32)c(C)c1 (configuration not stated) | 15.4% | 13.3% | 312% (inactive) | 283%
COc1ccccc1CNC(=O)c1ccc(N(C)S(=O)(=O)c2ccc(C)cc2)cc1 | 17.5% | 5.4% | 41.2% (active) | 152%
NC(=S)N/N=C/c1ccccc1OCCSc1ccc(Cl)cc1 | 7% | 28% | 262% (inactive) | 76.6%
COc1cc(CNCc2cccnc2)ccc1OCC(=O)NC1CCCCC1 | 18.4% | 5.7% | 32.6% (active) | 303%
Cc1ccc(S(=O)(=O)N2CCN(CCOc3c(Cl)cccc3Cl)CC2)cc1C | 28.4% | 18.9% | 334% (inactive) | 140%
CN(C)S(=O)(=O)c1ccc(NC(=O)c2ccc([N+](=O)[O-])cc2)cc1 | 25.4% | 22.8% | 217% (inactive) | 312%

Structure (SMILES) | double positive events (at 7.7 µM) | double positive events [1] | percent response (vesicle binding) [1] | percent response (vesicle binding) (response, at 7.7 µM)
COc1ccc([C@H]2CC(=O)C=C(c3cc(F)ccc3OC)C2)cc1 | 19.1% | 16.3% | 198% (inactive) | 138%
CCN1CCN(c2ccc(S(=O)(=O)N3CCCCC3)cc2NC(=O)c2cccc(C)c2[N+](=O)[O-])CC1 | 31.1% | 37.1% | 238% (inactive) | 406%
O=C(NCCN1CCN(c2ccccc2)CC1)c1cccc(Br)c1 | 24.2% | 13.3% | 252% (inactive) | 278%
Cc1cc(C)c(/C=N/NC(N)=O)c(C)c1/C=N/NC(N)=O | 38.1% | 18.6% | 240% (inactive) | 428%
CCCc1nnc(NC(=O)c2ccc(S(=O)(=O)N(C)c3ccccc3OC)cc2)s1 | 14.9% | 6% | 35.7% (active) | 216%
Cc1ccc(N(CC(O)CN2CCCC2)S(=O)(=O)c2ccc(C)cc2)cc1 (configuration not stated) | 24.2% | 34.6% | 136% (inactive) | 325%
O=C(c1ccco1)N1CCN(C(c2ccccc2Cl)c2nnnn2Cc2ccco2)CC1 (configuration not stated) | 15.1% | 6.3% | 40.7% (active) | 456%
Cc1sc(NC(=O)CN2CCOCC2)c(C#N)c1C | 10.4% | 29% | 344% (inactive) | 364%
COc1cc(OC)cc(C(=O)NC(C(=O)Nc2ccc3c(c2)CCC3)C(C)C)c1 (configuration not stated) | 8.9% | 21% | 368% (inactive) | 147%
CN(CCCC(=O)N1CCN(c2ncccn2)CC1)S(=O)(=O)c1ccc(F)cc1 | 7% | 13.1% | 151% (inactive) | 122%
COc1cccc(-c2ccc(NC(=O)C3CCCN(Cc4cc(C)[nH]n4)C3)cc2)c1 (configuration not stated) | 11.6% | 32.2% | 350% (inactive) | 192%
COc1ccc([C@H]2CC(=O)C=C(c3c(C)cc(C)cc3C)C2)cc1 | 12.5% | 5.7% | 49.9% (active) | 132%
CCSc1ncnc2sc(C)c(C)c12 | 7.6% | 17.4% | 318% (inactive) | 354%
O=C(Cn1cc(C(F)(F)F)cc(Cl)c1=O)NCCc1ccc(Cl)cc1Cl | 11.1% | 1.7% | 16.3% (active) | 149%
O=C(N/N=C/c1c(O)n(Cc2ccco2)c(=O)[nH]c1=O)c1ccccc1 | 36.4% | 21.6% | 275% (inactive) | 418%
Cc1noc(C)c1COc1ccc(C(=O)NCc2cccs2)cc1 | 6.2% | 22.1% | 165% (inactive) | 120%
Cc1cc(F)ccc1S(=O)(=O)N1CCCOC1CNC(=O)C(=O)NC1CCCC1 (configuration not stated) | 11.7% | 9.3% | 255% (inactive) | 451%
CCCc1cc(=O)[nH]c(SCC(=O)N2c3ccccc3CC2C)n1 (configuration not stated) | 26.4% | 4.8% | 139% (inactive) | 285%
COc1cc2c(-c3cc(F)cc(F)c3)c(-c3ccsc3)oc(=O)c2cc1OC | 37.8% | 28.1% | 275% (inactive) | 271%
CSc1ccccc1NC(=O)CN(C)C(=O)c1ccc2c(c1)OCCO2 | 45.7% | 7.6% | 133% (inactive) | 295%
CC(OC(=O)c1ccc2c(c1)C(=O)N(Cc1ccncc1)C2=O)C(=O)Nc1cccc(Cl)c1Cl (configuration not stated) | 16.7% | 30.5% | 343% (inactive) | 266%
CC(C)(C)C(=O)Nc1ccc2c(c1)OCCOCCOc1cc(NC(=O)C(C)(C)C)ccc1OCCOCCO2 | 22.2% | 25.5% | 251% (inactive) | 910%
